Hit rate of the full screen: of about 48,000 compounds, about 13,000 (27%) showed an effect of 50% or more. Some of the results follow.
system: Wolbachia pipientis; assay: Anti-Wolbachia Cell-Based Screen; type: functional; set-up: scale not given: in the data most compounds retested in dose-response had high values; conditions: 5 µM

Structure (SMILES)	Percent Effect [%]
Cc1nc(NC2CCCC2)cc(C2CCN2C(=O)c2cnn(C)c2)n1 (stereo not drawn)	99.12
CC(NC(=O)NCCCN(C)S(C)(=O)=O)c1cccc(Cl)c1 (stereo not drawn)	-5.228
CC(C)CNC(=O)N1CC[C@@H]2CN(Cc3cccnc3)S(=O)(=O)[C@@H]2CC1.O=C(O)C(F)(F)F	96.93
CN(CCO)C[C@@H]1CN(Cc2ccccc2C#N)C[C@@H]1CO	5.341
O=C(NCCN1CCCC1)c1nc2c(o1)CN(c1ncccn1)C2	-7.93
COc1ccccc1Oc1ncccc1CNC(=O)[C@H](C)O	-22.76
CC1CCc2nc(O)c(C(=O)NCCCN3CCN(C)CC3)cc2C1 (stereo not drawn)	-5.002
N#Cc1cc(NS(=O)(=O)CC2CCCCO2)ccc1F (stereo not drawn)	-2.711
CNC(=O)C1(Cc2cc(C(C)C)no2)CCN(Cc2cccnc2)C1 (stereo not drawn)	113.2
COc1ccc(CN2CCN(C3CCc4ccccc4C3)CC2)cc1O (stereo not drawn)	105.5
Cn1ncnc1NS(=O)(=O)c1ccc(F)cc1Cl	-0.8831
CCc1nccn1C1CCCN(C(=O)Cc2n[nH]c3ccccc23)C1 (stereo not drawn)	-2.139
CC(Cn1cccn1)NC(=O)NCCc1ccc(Cl)s1 (stereo not drawn)	2.539
c1ccc(CN2CCOC[C@H]2c2nc(-c3ccncc3)c[nH]2)nc1	-4.896
O=C(C1CCC1)N1CC[C@@H]2CN(Cc3cccnc3)S(=O)(=O)[C@@H]2CC1	102.5
COc1cccc(CN2CCCCCC2c2cccs2)c1O (stereo not drawn)	-12.69
O=C(O)c1cc(NS(=O)(=O)c2cccc(Cl)c2F)ccc1Cl	-8.503
CCCN(CC)C(=O)c1cc2c(c3ccccc3n2C)n1C(=O)N(C)C	-10.54
Cn1c(Cn2ccnc2)nnc1C1CCN(C(=O)C2(C)CC2)CC1	6.343
C[C@@H]1CN(C(=O)C2(Cn3cccn3)CC2)CC[C@@]1(O)C1CC1	95.17
N#Cc1ccc(OC2CCN(C(=O)c3ccc4c(c3)OCO4)CC2)nc1	-4.84
COCc1ncn2c1CN(S(=O)(=O)c1ccc(C)cc1)CC2	-7.243
CN(C)S(=O)(=O)N1C[C@@H]2CC[C@H](C1)N(C/C=C/c1ccc(F)cc1)C2	19.59
COc1ccc(S(=O)(=O)NC(=O)COC2CCCC2)cc1	110.1
Cc1nc(-c2cc(Cl)c3c(c2)CC(CN)O3)c[nH]1 (stereo not drawn)	12.8

Structure (SMILES)	Percent Effect [%]
COc1ncccc1NC(=O)N1CCOCC1C (stereo not drawn)	13.85
CC(C#N)CNS(=O)(=O)c1ccc(Br)c(F)c1 (stereo not drawn)	3.318
COc1ccc(C(C(=O)O)N(C)Cc2ccon2)cc1Cl (stereo not drawn)	4.9
O=C(Cn1cc(I)cn1)N1CCc2ccccc2C1	13.89
Cc1ccccc1-n1ccc2nc(N3CCCC3)ncc2c1=O	-4.338
CN(C)CCNc1ncccc1CNC(=O)Nc1cc(F)cc(F)c1	-8.67
CCc1ccsc1C(=O)N1CCN(CC(N)=O)CC1	101.9
Cc1nnc([C@@H]2CC[C@@H]3[C@@H](CCN3CC3CCOCC3)O2)o1	8.23
O=C1CCN(C(=O)C2(c3ccc(F)cc3)CCOCC2)CCN1	5.245
COc1cccc2c1OCC(CNC(=O)CN(C)C1CCCC1)C2 (stereo not drawn)	-4.207
CNC(=O)CCc1cccc(OC2CCCC2)c1	6.693
CC(CNC(=O)NCc1ccsc1)CC1(C)OCCO1 (stereo not drawn)	-12.21
CN1CCC(c2cccc(-c3ccc(C(=O)O)cc3)n2)CC1	143.4
Cn1cncc1C(=O)N1CCOC2(COCCN(CC3CC3)C2)C1.O=C(O)C(F)(F)F (stereo not drawn)	104.1
Cc1ccc(OCC(=O)NS(=O)(=O)c2c(C)noc2C)cc1C	20.27
CCN1C(=O)CCC12CCCN(S(=O)(=O)c1cccc(C)c1)CC2 (stereo not drawn)	-13.05
CC(C)(C)N1CC(c2ncc(-c3ccc4c(c3)OCCO4)[nH]2)CC1=O (stereo not drawn)	-4.995
CCCc1cc(=O)[nH]c2nnc(SCC(N)=O)n12	23.5
COCCN(C)C[C@H]1C[C@@H](CO)CN(C(=O)c2ccn(C)c(=O)c2)C1	96.22
CN1Cc2ccccc2CC2(CCN(c3ncccn3)CC2)C1=O	-6.777
COC(=O)c1cccn1C1CCN(Cc2cccc(C(N)=O)c2)CC1	132.6
Cc1cc(C)nc(CN(C)c2nc(C3CCCC3)nc3c2cnn3C)c1	180.1
Cc1ccc(NC(=O)NCC2CCS(=O)(=O)C2)cc1Cl (stereo not drawn)	41.82
CS(=O)(=O)NC[C@@H]1OC[C@H]2CN(Cc3ccsc3)CC[C@H]21.O=C(O)C(F)(F)F	83.99
CCc1nc(CN2CCCN(C(=O)c3occc3C)CC2)cs1	10.15

Structure (SMILES)	Percent Effect [%]
CN(C)Cc1ccc(C(N)=O)cc1NC(=O)c1cccc(C#N)c1	-8.387
CN(Cc1ccc(C(=O)O)cc1)C(=O)c1sccc1OC(F)F	7.137
Cc1cc(NCC(C)C)ccc1C(=O)N(C)C	-5.944
CC(=O)NCCNC(=O)CNC1CCCN(c2ccc(C)nn2)C1 (stereo not drawn)	88.86
COc1ccc(C)cc1C1(CNc2cn[nH]c(=O)c2Cl)CCOCC1	1.939
COc1cccc2c1OCC(CNc1cc(N)nc(SC)n1)C2 (stereo not drawn)	103.8
O=C1NCCCc2[nH]c(Cc3ccc(F)cc3)nc21	-3.55
Cn1c(C(N)=O)cc2c1CN(C(=O)C1CCCN(C3CCCC3)C1)CC2 (stereo not drawn)	-3.385
O=C(NCCn1nc2ccccn2c1=O)c1cc[nH]n1	8.097
Cc1nnsc1CN1C[C@@H]2CC[C@H](C1)N(Cc1ccccc1)C2	-5.089
CN1CCC(N(C)C[C@H]2CC[C@@H](Cc3cccc(O)c3)O2)CC1	-5.981
O=C(O)C(F)(F)F.c1cnc(N2CCOCC3(C2)CN(c2nccs2)CCO3)nc1 (stereo not drawn)	-52.69
CN1CCC2(CCN(CC3CC3)CC2)C1=O.O=C(O)C(F)(F)F	-0.5297
Fc1ccc(N2CCCN(c3ccc(Cn4ccnc4)cn3)CC2)cc1	119.2
Cc1nc(C2CCCN2C(=O)CCCOc2cccc(F)c2)no1 (stereo not drawn)	-14
CN1CCN(S(=O)(=O)c2ccc3c(c2)CN(C(=O)C(C)(C)C)CC3)CC1	-9.365
COc1c(C2CCCN2C(=O)c2cc(C)on2)c(C)nn1C (stereo not drawn)	99.28
CO[C@@H]1CC[C@@H](N(C)C(=O)c2cn3cc(C)ccc3n2)[C@H]1O	56.83
Cc1noc(C2CCCN(C(=O)c3cc(-c4ccccc4)on3)C2)n1 (stereo not drawn)	95.63
Cc1ccc([C@@H]2CN(C(=O)c3ccoc3C)C[C@H]2NC(=O)C2CC2)cc1	-4.07
COc1cc(C)sc1C(=O)NCCNc1ccccc1	-4.959
Cn1ccnc1C1c2nc[nH]c2CCN1Cc1cccnc1 (stereo not drawn)	3.917
O=C(O)C(F)(F)F.O=c1cccnn1CC1CN(Cc2ccsc2)Cc2nccn2C1 (stereo not drawn)	13.39
CCSc1ccc(NC(=O)NC(C)c2ccncc2)cn1 (stereo not drawn)	4.069
O=C(O)C(F)(F)F.O=C([C@H]1CN(Cc2ccoc2)C[C@H]2OCC[C@@H]12)N1CCCCO1	-7.154

Structure (SMILES)	Percent Effect [%]
Cc1ccc(N2CCc3sc(C(=O)N4CCOCC4)cc32)nn1	84.11
CCN(C(C)c1cccc(O)c1)S(=O)(=O)c1cccnc1 (stereo not drawn)	-1.511
CCC(C)(N)c1nc(=O)c(C(C)C)c(C)[nH]1.Cl (stereo not drawn)	-21.29
Cc1ncsc1CN1CC[C@H]2OCC[C@@]2(C(=O)N2CCCO2)C1	-1.32
O=C(c1cc[nH]n1)N1CCc2ccc(S(=O)(=O)N3CCOCC3)cc2C1	111.1
Cc1cc(N(C)CCn2ccnc2C)n2nccc2n1	3.132
Cc1nnc(SCc2ccccn2)s1	113.6
Cc1cn2c(=O)c(-c3ccnc(N[C@@H](C)CO)n3)cnc2s1	99.21
CC(C)OCCC(=O)N(C)c1ccc(F)c(Cl)c1	3.103
CCOc1ccc(-c2ccc3c(c2)OCO3)cc1C(N)=O	-6.962
COc1nc2ccn(CCc3cc(O)nc(C)n3)c(=O)c2cc1C#N	-7.353
CCc1nsc(N2CCN(C(=O)c3ccnc(N(C)C)c3)CC2)n1	-3.339
Cc1ccc(CN(C)C(=O)CN2CCCC(Cn3cncn3)C2)o1 (stereo not drawn)	96.55
CC(C)N(C)Cc1nnc2n1CCCN(c1cnccn1)C2	115.4
CC1CCN(C(CNC(=O)Cn2cccn2)c2cccs2)CC1 (stereo not drawn)	-3.451
O=C(O)C(F)(F)F.O=C(O)C(F)(F)F.O=C(O)C(F)(F)F.c1ccc(CN2CCc3ncnc(N4CCCC4)c3CC2)nc1	8.605
COc1ccc2c(c1)c(-c1nc(C)ncc1CN)cn2C	104.6
O=C(N[C@@H]1CCN(C(=O)c2ccc(F)cc2Cl)C[C@H]1O)c1ccccn1	-3.407
Cc1cnn(CC2CCCN2C(=O)c2csc(-c3nnc[nH]3)n2)c1 (stereo not drawn)	136
Cn1c(N)nnc1SC1CCCN(c2ccccc2)C1=O (stereo not drawn)	-9.447
CCC[C@H]1CN(CCOC)C[C@@H]1NC(=O)Cn1cc(C)cn1	-1.609
O=C(CO)N1CCCC(N2CCN(c3ccccc3F)CC2)C1 (stereo not drawn)	13.62
CCc1cc(NCc2ccc(-n3cncn3)c(C)c2)n(C)n1	-10.44
